# Reference: PubChem BioAssay (NCATS)
# Records with an inconclusive call do not appear. Entries that show only a call come without a potency. Activity calls are given as the source filed them. Calls come from the whole dose curve; as a rule, active = well fitted inhibition curve with a large enough effect; inconclusive = small, poorly fitted or top-dose-only effect; inactive = flat fitted curve, though single readings scatter.
# Target: Calcium and integrin-binding protein 1 (Homo sapiens) (UniProt Q99828)
# Sequence (Q99828 whole entry, looked up): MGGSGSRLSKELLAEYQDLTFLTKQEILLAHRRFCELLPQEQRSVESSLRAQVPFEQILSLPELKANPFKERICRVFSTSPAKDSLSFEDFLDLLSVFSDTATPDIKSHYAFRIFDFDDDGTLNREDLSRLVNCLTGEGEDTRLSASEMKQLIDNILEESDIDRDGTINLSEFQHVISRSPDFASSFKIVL
# Experiment: Primary qHTS for Identification of Calcium Integrin Binding Protein 1 (CIB1) Competitor (AID 1508620);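 note: GST tagged CIB1 binding a fluorescein labelled alphaIIb integrin peptide tracer; top concentration of the series differs between compounds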
# Settings: CIB1-GST / FITC-alphaIIb peptide fluorescence polarization; series mostly up to 114 µM
# In short: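 CIB1-GST (1 uM final) and compound incubated 15 min at room temperature before adding FITC-alphaIIb peptide tracer (100 nM final). Competition for binding read by fluorescence polarization (ex 480, em 540) after another 15 min at room temperature.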
row,SMILES,Potency
1,O=C1c2ccccc2C(=O)N1c1ccc(Cl)cc1,inactive
2,Cc1ccnc(NC(=S)N2CCC(Nc3cccc(C(F)(F)F)c3)CC2)c1,inactive
3,Cc1ccc(OCCn2c(CCNC(=O)Cc3ccccc3)nc3ccccc32)cc1,inactive
4,COc1ccc(-c2nnc3n2N=C(c2c(OC)cccc2OC)CS3)c(OC)c1,inactive
5,c1ccc(OCc2nnc3ccc(-c4ccccc4)nn23)cc1,inactive
6,Cc1cccc(Cn2ncc3c4sc(C)cc4n(C)c3c2=O)c1,inactive
7,Oc1ccc(CNc2ccc(F)cc2Cl)c2cccnc12,inactive
8,NCCCCNc1ncnc2ccc(-c3ccc4c(c3)OCO4)cc12,inactive
9,Oc1ccc(CNc2nccc3ccccc23)c2cccnc12,inactive
10,Cc1ccc(NS(=O)(=O)c2cc3c(cc2NCC(C)(C)O)NC(=O)CC3)cc1C,inactive
11,O=c1c2ccc(C(F)(F)F)cc2nc2sc(Nc3ccc4c(c3)CCC4)nn12,inactive
12,COc1cccc(C2c3c(ncn(-c4cccc(C#N)c4)c3=N)Oc3ccc4ccccc4c32)c1 (stereo not given),inactive
13,COc1ccc(OC)c(C2=Nn3c(nnc3-c3ccccc3C)SC2)c1,inactive
14,COc1cccc(C2=Nn3c(nnc3-c3ccccc3OC)SC2)c1,inactive
15,Cc1cccc(-n2cnc3cc(C(=O)N4CCN(C)CC4)ccc32)c1,inactive
16,CC(=O)Nc1ccc(S(=O)(=O)N2CCN(S(=O)(=O)c3c(F)cccc3F)CC2)cc1,inactive
17,COc1ccc(C2=Nn3c(nnc3-c3ccccc3OC)SC2)cc1OC,inactive
18,Cn1nnnc1Sc1ncnc2scc(-c3cnc(N)nc3)c12,inactive
19,COC(=O)c1cc2c(s1)c1cnn(Cc3ccccc3F)c(=O)c1n2C,inactive
20,Cc1csc(CNc2ncnc3ccc(-c4ccc5c(c4)OCO5)cc23)n1,inactive

row,SMILES,Potency
1,N#Cc1ccc(-c2ccc(CNc3ccc(N4CCCCC4)cc3)o2)cc1,inactive
2,N#Cc1ccc(CNc2nc(-c3ccccc3C(F)(F)F)nc3ccccc23)cc1,inactive
3,COC(=O)c1ccccc1NC(=O)c1ccccc1OC(F)F,inactive
4,Cc1ccc(-c2nn(CC(=O)N(C)C(C)c3ccco3)c(=O)cc2C)cc1 (stereo not given),inactive
5,O=C(Cc1nnc(CNC(=O)c2ccccc2)s1)Nc1ccc(C(F)(F)F)cc1Cl,inactive
6,O=C(c1ccccc1O)N(Cc1ccccc1)Cc1cccs1,inactive
7,COc1cccc(CNc2ccc([S+](=O)([O-])Nc3cc4ccccc4s3)cc2)c1O,inactive
8,Cc1ccc(NC(=O)CN2C(=O)N/C(=C\c3cccn3-c3ccc(C(=O)O)cc3)C2=O)cc1,inactive
9,CC(=O)Nc1sc2c(c1-c1cccc(N(C)C)c1)CCNC2,inactive
10,CC(=O)Nc1sc2c(c1-c1nc3ccccc3s1)CCN(C(C)C)C2,inactive
11,O=C(Nc1nnc(-c2ccco2)o1)c1ccncc1,inactive
12,N#CC1CCN(c2nc(-c3ccc(Br)cc3)cs2)CC1,inactive
13,FC(F)(F)c1ccccc1-c1nc(NCc2ccccc2)c2ccccc2n1,inactive
14,Cc1cc2c(s1)c1cnn(Cc3cc(C(F)(F)F)ccc3F)c(=O)c1n2C,inactive
15,Cc1cccc(-n2cnc3cc(C(=O)NC4CCCCC4)ccc32)c1,inactive
16,Cc1cccc(-n2cnc3cc(C(=O)NC(C)(C)C)ccc32)c1,inactive
17,O=C(Nc1cccnc1)c1ccco1,inactive
18,Cc1cccc(-n2cnc3cc(C(=O)N4CCCC(c5ccccc5)C4)ccc32)c1 (stereo not given),inactive
19,O=C(O)c1ccc(O)c2ncc(NCC3CCCN(CCc4ccccc4)C3)cc12 (stereo not given),inactive
20,CC(=O)c1ccc(N2CCN(S(=O)(=O)c3ccc4[nH]c(=O)oc4c3)CC2)cc1,inactive
